# Bioassay records: PubChem BioAssay, National Center for Advancing Translational Sciences (NCATS)
# Sampled rows, rich in hits. Any-hit rate of the full collection: about 8.8%.
# IL1B secr inh = inhibitors of inflammasome signaling (IL-1 beta secretion). THP-1 LPS/ATP IL-1B secretion, AlphaLISA, 16 h; hits give low values. AID 743279. 360,000 tested, 4.7% active. activity change, % at 57.5 µM; in the data active = activity change below about -50%; inconclusive = mostly about -30% to -49%
#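 THP-1 cells pretreated 1 hr with compounds (up to 57.5 uM final), then stimulated with LPS (250 ng/mL final) plus ATP (1.25 mM final); secreted IL-1B measured by AlphaLISA after 16 hr, decreased signal indicating inhibition.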
# HT1080 IDH1KD tx = kills HT-1080 cells with IDH1 knockdown. HT-1080 IDH1 knockdown viability, ATP luminescence, 48 h. Potency, µM (series often up to 46.1 µM), for the others: at the highest dose activity, negative = toxicity, most hits filed as cytotoxic. 360,000 tested, 2% active. AID 686971;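 also: potency is read from the fitted curve at half-maximal effect; 0% = DMSO wells and -100% = cell-free medium wells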
#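 After a 2 h attachment period, IDH1KD HT-1080 cells took pin-transferred compound for 48 h at 37 °C; ATP-based luminescence after 10 min room-temperature reagent incubation reported viability.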
# KB-V1 cytotox = KB-V1 MDR subline cytotoxicity; KB-V1 MDR cells viability, CellTiter-Glo, 72 h; Potency, µM (highest dose often 46.1 µM), usual class: cytotoxic; 400,000 tested, 3.4% active; AID 1347076; also: potency is read from the fitted curve at half-maximal effect; nearly all actives have a fitted effect of over 60% in size
#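 Compound-treated KB-V1 multidrug-resistant cells, 72 h, 37 degrees C; viability by CellTiter-Glo. Fitted qHTS curves give the values.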
# KB-3-1 tox = kills parental KB-3-1 adenocarcinoma cells; Potency, µM (highest dose often 46.1 µM), actives largely listed as cytotoxic; 400,000 tested, 1.4% active; KB-3-1 viability, CellTiter-Glo ATP luminescence, 72 h; also: potency is read from the fitted curve at half-maximal effect; nearly all actives have a fitted effect of over 60% in size
#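 KB-3-1 cells, DMEM (no phenol red) + 10% FBS; compound by pin transfer, 72 h, 37 °C. Readout: CellTiter-Glo luminescence after 10 min. Data normalized, curve-fitted.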
# HT1080NT lethal = kills 2HG-producing HT-1080-NT fibrosarcoma cells | 360,000 tested, 1.6% active | Potency, µM (titrated, usually from 46.1 µM), inactives show top-dose activity, negative = less viability, most hits filed as cytotoxic | HT-1080-NT fibrosarcoma viability, CellTiter-Glo ATP luminescence, 48 h;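 also: NT is the 2HG producing partner of a matched IDH1 knockdown line; potency is read from the fitted curve at half-maximal effect; 0% = DMSO-treated cells and -100% = media-only wells without cells; nearly all actives have a fitted effect of over 55% in size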
#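 HT-1080-NT fibrosarcoma cells (2HG-overproducing), 750 cells/well in RPMI with 5% FBS, dosed after 2 h and incubated 48 h at 37C. CellTiter-Glo luminescence normalized to DMSO and no-cell wells; concentration-response curves fitted and classed.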
# An asterisk follows results filed as active; i = inactive; ? = inconclusive; nt = no result shown. Unless noted, calls follow the shape of the dose curve; as a rule, active = well fitted curve in the direction sought with a large enough effect; inconclusive = small, poorly fitted or top-dose-only effect, or another doubt; inactive = no such curve, though single readings can be large; an effect the other way counts as inactive or inconclusive. Unless noted, % is scaled to controls: 0 for no effect and ±100 for the full control effect.
SMILES,IL1B secr inh,HT1080 IDH1KD tx,KB-V1 cytotox,KB-3-1 tox,HT1080NT lethal
Cn1nc(C(=O)Nc2ccc(Br)cc2)cc1C(=O)Nc1ccc(Br)cc1,22,-2%,?,i,18%
CCOC(=O)C1CC(c2ccc(Cl)cc2)=NNC1=O (stereo not drawn),-18,0%,i,i,1%
COc1ccc(S(=O)(=O)Nc2ccccc2C(F)(F)F)cc1,20,?,i,i,-8%
Cn1ncc2c(O/N=C(\N)c3ccc(C(C)(C)C)cc3)ncnc21,-101*,6.5µM*,13µM*,?,18µM*
COCCNc1nc(-c2cc3ccccc3o2)cs1,-53*,-1%,?,i,-2%
C[n+]1ccc(/C=C/c2ccc(Br)cc2)cc1,?,-3%,i,?,3%
CN(C)CCO[C@@H](c1ccc(Cl)cc1)c1ccccn1,-14,0%,i,i,-3%
COc1ccccc1N(Cc1ccccc1)S(=O)(=O)c1cccc(C(=O)N2CCCCC2)c1,-58*,?,i,i,?
Cc1ccc(S(=O)(=O)N2CCCCC2)cc1NC(=O)CNC(C)c1ccc(Cl)c(Cl)c1 (stereo not drawn),-63*,-18%,i,15µM*,?
O=C(CSc1nc2ccccc2c(=O)n1-c1ccc(F)cc1)NCc1ccco1,0,-2%,12µM*,i,3%
Cc1ccc(C(C)C)c(OCC(O)CN2CCc3ccccc3C2)c1 (stereo not drawn),-101*,?,?,?,?
COc1cc(/C=C(\CC(=O)O)c2nc3ccccc3s2)ccc1OCC(=O)Nc1ccccc1F,22,6%,i,i,13%
COc1cccc(Cn2c(=O)cc(C)c3c(C)nn(C)c32)c1,nt,nt,i,?,nt
COc1ccc(NC(=S)/N=C(\N)Nc2nc(C)c3ccccc3n2)cc1,-7,?,?,i,-1%
CC(=O)O[C@H]1CC[C@H]2[C@@H]3CCc4cc(O)ccc4[C@H]3CC[C@]12C,8,?,15µM*,?,18µM*
CCOc1ccc(CCNC(=O)c2cc(C)nc3c2c(C)nn3-c2cccc(F)c2)cc1,nt,nt,i,i,nt
Cc1ccsc1/C=N/Nc1nc2ccccc2[nH]1,35,-2%,?,i,-17%
Cc1ccc(C(C)C)c(OCC(=O)NCC(c2cccs2)N2CCOCC2)c1 (stereo not drawn),?,-3%,?,i,-21%
O=C(NCC(c1cccs1)N1CCOCC1)c1cn(-c2ccccc2)nc1-c1ccc(F)cc1 (stereo not drawn),-60*,0%,i,i,11%
Cc1cccc(C)c1NC(=O)CN1C(=O)NC(C)(C2CC2)C1=O (stereo not drawn),16,-8%,i,?,0%
O=C(Nc1ncccc1O)c1ccc(S(=O)(=O)Nc2ccccc2)cc1,30,9.2µM*,9.2µM*,10µM*,13µM*
COc1cc(/C=N/NC(=O)c2ccncc2)cc(OC)c1OC,23,7%,i,i,17%
COc1ccc(C(=O)Cn2c(=N)n(C)c3ccccc32)cc1,-56*,?,i,i,?
CC[n+]1c(/C=C2/C=C(C)CC(C)C2)sc2ccccc21 (stereo not drawn),-8,-1%,i,?,-11%
N#CC(c1ccccc1)C1CCN(Cc2ccccc2)CC1 (stereo not drawn),-16,9%,21µM*,i,1%
SMILES,IL1B secr inh,HT1080 IDH1KD tx,KB-V1 cytotox,KB-3-1 tox,HT1080NT lethal
O=C(/C=C/c1ccco1)Oc1cc(Br)cc(/C=N/NC(=O)c2ccccc2O)c1,56,1.8µM*,?,?,?
COc1cc(/C=N/NC(=O)c2ccc3nc[nH]c3c2)cc(OC)c1OC,-67*,12%,i,i,6%
O=C(CCN1C(=O)c2ccccc2S1(=O)=O)N1CCN(c2ccc(F)cc2)CC1,18,-9%,i,i,-2%
CCOc1ccccc1NC(=O)Cn1nnc(C(=O)NCc2ccco2)c1N,22,0.041µM*,0.26µM*,0.01µM*,?
COc1cccc(Cl)c1NC(=O)N1CCc2c([nH]c3ccccc23)C1C(F)(F)F (stereo not drawn),-8,?,i,i,21µM*
CCn1c(N)[n+](CC(=O)Nc2ccc(SC(F)F)cc2)c2ccccc21,-97*,?,?,?,?
CCOc1ccc(NC(=O)c2ccc(N3CC4CC(C3)c3cccc(=O)n3C4)c(NC(=O)c3cccnc3)c2)cc1 (stereo not drawn),-18,1%,i,?,0%
Cc1cc(C)c(S(=O)(=O)n2ccc3ccccc32)c(C)c1,15,3%,?,23µM*,5%
Cc1onc(-c2ccccc2Cl)c1C(=O)Oc1cccc2cccnc12,0,23µM*,?,i,-3%
COc1ccc(OC)c2[nH]c(C(=O)N/N=C/c3ccccc3O)cc12,84,?,i,?,?
CN1CCN(S(=O)(=O)c2ccc(N(C)Cc3ccc(C(F)(F)F)cc3)c([N+](=O)[O-])c2)CC1,-85*,?,i,i,?
CCn1cc(C(=O)NCc2ccc(Cl)cc2)c(=O)c2cc(S(=O)(=O)N(C)C)ccc21,-69*,0%,15µM*,i,-6%
O=C(NCc1ccc(Cl)cc1)c1cc([N+](=O)[O-])ccc1Cl,-13,-1%,?,i,-2%
CSc1ccc(NC(=O)C(C)N2CCN(C)CC2)cc1 (stereo not drawn),38,22%,i,i,21%
COc1ccc(N(Cc2cc3ccccc3[nH]c2=O)S(C)(=O)=O)cc1,0,-10%,16µM*,i,-1%
CC1=C(C(=O)Nc2cccc(F)c2)C(c2ccsc2)C2=C(CC(C)(C)CC2=O)N1 (stereo not drawn),48,2.1µM*,15µM*,2.9µM*,?
CC(C)CCN(C(=S)Nc1cccc(F)c1)C1CCN(C(C)C)CC1,-92*,-19%,?,?,-2%
COc1ccc(NS(=O)(=O)c2cc(C(=O)N3CCN(C(C)=O)CC3)ccc2Cl)cc1,-9,4%,i,i,0%
CC(=NNC(=O)c1cc(C)nc2ccccc12)c1ccc(N2CCOCC2)cc1,43,?,i,i,?
O=C(COc1ccccc1F)N1CCN(S(=O)(=O)/C=C/c2ccccc2)CC1,-7,15%,15µM*,i,10%
O=C1NC[C@@H](CCCCN2CCN(CCc3ccc(O)cc3)C(=O)C2=O)N(Cc2ccccc2)C1=O,49,?,i,i,21%
CC(C)(CC(=O)O)CC(=O)Nc1cc(C(F)(F)F)cc(C(F)(F)F)c1,-9,-13%,i,i,-1%
